The list is not random: actives were taken first. Their share in the collection is about 12%.
LASV entry inh: blocks Lassa virus binding to or entry into cells; Lassa virus pseudotype entry inhibition, cell reporter; Potency, µM (doses to about 37.9 µM), most hits filed as inhibitors; 1.2% of 300,000 active; AID 540256; calls by dose curve; tested in HEK293 cells; also: nearly all actives have a fitted effect of over 50% in size
Marburg entry inh: blocks Marburg virus binding to or entry into cells; 1.8% of 300,000 active; AID 540276; Potency, µM (top dose mostly 37.8 µM), hits mostly inhibitors; Marburg virus pseudotyped entry inhibition, cell reporter; calls by dose curve; tested in HEK293 cells
Shiga inhibitor: blocks Shiga toxin action in Vero cells | Vero cells, Shiga toxin protein synthesis inhibition reporter | AID 2315 | 9.2% of 290,000 active | inhibition, % at 38.7 µM; in the data active = inhibition mostly above about 28%, no sharp cut-off; inactive = mostly below about 43%
CHX counter: counter-screen hit for Shiga toxin inhibitors, cycloheximide. cell reporter, cycloheximide protein synthesis inhibition counterscreen. max response, %. 12% of 300,000 active; in the data active = max response mostly above about 13%, no sharp cut-off; inactive = mostly below about 14%; also: read at 38.3 µM for the half of the compounds with a filed dose
Of the large screens only hits and unclear results are named; the others gave an inactive call.

CCN(CC)C(=O)CSc1ncnc2sc(-c3ccccc3)cc12	Marburg entry inh inconclusive
O=Cc1cn(Cc2ccc(F)cc2)c2ccccc12	LASV entry inh inconclusive, Marburg entry inh inconclusive
CSc1ncccc1C(=O)OCC(=O)Nc1ccc(N2CCOCC2)cc1	none (no result: Shiga inhibitor, CHX counter)
CN(CC(=O)N1CCCCCC1)S(=O)(=O)c1ccc(Br)s1	Marburg entry inh inconclusive, Shiga inhibitor 80, CHX counter 33
O=C(N1CCOCC1)N1CCc2ccccc21	none (no result: LASV entry inh, Marburg entry inh)
CC(=O)Nc1ccc(S(=O)(=O)N(C)CC(=O)OCC(=O)N2CC(C)OC(C)C2)cc1 (stereo not drawn)	none (no result: Shiga inhibitor, CHX counter)
CN(CCCC1CCCC1)C(=O)CC1C(=O)NCCN1Cc1ccc(F)cc1 (stereo not drawn)	none
NC(=O)c1ccsc1NC(=O)COC(=O)c1ccccc1NCc1ccco1	Shiga inhibitor 107, CHX counter 33
Cc1ccc(NC(=O)c2cnn(-c3ccccc3)c2C)c(C)c1	LASV entry inh inconclusive, CHX counter 38
Cc1ccc(NC(=O)Nc2nnc(N(C)Cc3ccccc3)s2)cc1	Marburg entry inh inconclusive (no result: Shiga inhibitor, CHX counter)
O=C(c1cccc([N+](=O)[O-])c1)n1nc(-c2ccccc2)nc1NCc1ccccc1	Shiga inhibitor 47.7, CHX counter 20.0
COc1ccc(C(=O)NN=C2CCCC2)cc1	CHX counter active (no result: LASV entry inh, Marburg entry inh)
COc1ccc(OC)c(-c2csc(NC(=O)Cc3ccccc3)n2)c1	LASV entry inh inconclusive, Marburg entry inh inconclusive
COc1ccc(NC(=O)CN(C)C(=O)c2cc3c(s2)CCC(C)C3)cc1 (stereo not drawn)	CHX counter 14.4
CCS(=O)(=O)C1=NN2C(=N)/C(=C\c3ccc(OS(=O)(=O)c4ccccc4)cc3)C(=O)N=C2S1	CHX counter 33 (no result: LASV entry inh, Marburg entry inh)
COc1ccc(CNC(=O)C(c2ccccc2F)N(C(=O)c2csnn2)C2CC2)cc1 (stereo not drawn)	none
COc1cccc(CNc2cc(C)ccn2)c1O	Shiga inhibitor 50.8, CHX counter 38.6
CCCCn1c(NC(=O)c2ccccc2)nc2ccccc21	LASV entry inh inconclusive, Marburg entry inh inconclusive
Cc1ccc(C2CCN(C(=S)NC(C)(C)C)C2)cc1 (stereo not drawn)	Shiga inhibitor 76, CHX counter 31 (no result: LASV entry inh, Marburg entry inh)
CCOc1ccc(NC(=O)Cn2c(=O)n(Cc3ccc(C(=O)NCc4ccc5c(c4)OCO5)cc3)c(=O)c3ccccc32)cc1	none (no result: Shiga inhibitor, CHX counter)
N#Cc1ccc(-c2ccc(OCC(O)CN3CCOCC3)cc2)cc1 (stereo not drawn)	none
O=C(CCCCCn1c(=O)[nH]c2ccccc2c1=O)N1CCN(Cc2ccc3c(c2)OCO3)CC1	LASV entry inh 16µM, Marburg entry inh inconclusive
Nc1ccc2nc(CCCCc3nc4ccccc4[nH]3)[nH]c2c1	none (no result: LASV entry inh, Marburg entry inh)
Cc1c(-c2ccc(Cl)cc2)c(=O)oc2c(CN3CCOCC3)c(O)ccc12	none (no result: Marburg entry inh, Shiga inhibitor, CHX counter)
CC1=C(C(=O)OC2CCCCC2)C(c2ccccc2)NC(=O)N1 (stereo not drawn)	LASV entry inh inconclusive, Marburg entry inh inconclusive
COc1ccc2oc(=Nc3ccc(C(=O)O)cc3)c(C(=O)NCc3ccco3)cc2c1	none
CCOC(=O)C1=C(COC(=O)c2ncc(Cl)c(Cl)c2Cl)NC(=O)NC1C (stereo not drawn)	none (no result: Shiga inhibitor, CHX counter)
O=C(Nc1nnc(-c2ccc(Cl)cc2)o1)C1CCCCC1	none (no result: LASV entry inh, Marburg entry inh)
Fc1ccccc1N1CCN(c2ncnc3onc(-c4ccc(Cl)cc4)c23)CC1	LASV entry inh inconclusive (no result: Shiga inhibitor, CHX counter)
Cc1onc(-c2c(Cl)cccc2Cl)c1C(=O)c1c[nH]c(C(=O)NCC2CCCO2)c1 (stereo not drawn)	LASV entry inh 8.9µM, Marburg entry inh inconclusive
COc1ccc(Cc2nc3ccc(C(=O)N(C)CCCN4CCOCC4)cc3o2)cc1	none (no result: LASV entry inh, Marburg entry inh)
CC(C)c1ccccc1NCC(=O)N1CCN(Cc2ccccc2)CC1	none
Cc1ccc(OCC(=O)Nc2ccc3c(c2)CCC3)c([N+](=O)[O-])n1	LASV entry inh inconclusive, Shiga inhibitor 66.7, CHX counter 39.9
Cc1c(C(=O)Oc2cccc3cccnc23)cccc1[N+](=O)[O-]	Shiga inhibitor 171.2, CHX counter 41.0
COC(=O)c1sc(NC(=O)Cc2cccs2)nc1C	Shiga inhibitor 70, CHX counter 33
COc1cccc(CNc2ccccn2)c1O	Marburg entry inh inconclusive, CHX counter 33.7 (no result: Shiga inhibitor)
CC(C)(C)C(=O)OCc1nc(-c2ccc(C(F)(F)F)cc2)cs1	CHX counter 19
COc1ccccc1/C=C/C=N/Nc1cccc(C(=O)O)c1	LASV entry inh 5µM, Marburg entry inh inconclusive, Shiga inhibitor 132, CHX counter 42
COc1ccccc1CNC(=O)CN(C)S(=O)(=O)c1ccc2c(c1)c(=O)n(C)c(=O)n2C	none
COc1ccc(C(CNC(=O)Cc2ccc(-c3ccccc3)cc2)N(C)C)cc1 (stereo not drawn)	Marburg entry inh 11µM
Clc1ccc(C=NN2CCCCCC2)cc1	LASV entry inh inconclusive (no result: Shiga inhibitor, CHX counter)
CC1CC(C)CN(C(=S)SCc2nc(N)nc(Nc3ccccc3)n2)C1 (stereo not drawn)	Marburg entry inh inconclusive
CC(C)Oc1ccccc1/C=N/NC(=O)c1ccccc1Cl	CHX counter 12 (no result: LASV entry inh, Marburg entry inh)
COc1cc(/C=N/NC(N)=O)cc([N+](=O)[O-])c1O	LASV entry inh inconclusive
CC1=C2C3OC(=O)C(C)C3CCC2(C)C=CC1=NO (stereo not drawn)	none (no result: Shiga inhibitor, CHX counter)
COc1ccc(-c2nc(N3CCN(C)CC3)sc2-c2ccc(OC)cc2)cc1	LASV entry inh inconclusive, Marburg entry inh inconclusive
Cc1nc(SCc2ccc(OCCC(C)C)cc2)n[nH]1	Shiga inhibitor 154.3, CHX counter 48.7 (no result: LASV entry inh, Marburg entry inh)
CCCCC(=O)NS(=O)(=O)c1ccc(NS(C)(=O)=O)cc1	LASV entry inh inconclusive
CC1=Nc2ccccc2N=C(NC(=O)CSC(=S)N2CCN(C)CC2)C1c1ccccc1 (stereo not drawn)	Marburg entry inh inconclusive
COc1ccc(COc2ncnc3ccc(Br)cc23)cc1F	Marburg entry inh inconclusive, CHX counter 19.1
Cc1nc(SCc2ccc(Cl)c(Cl)c2)n[nH]1	CHX counter 15.6 (no result: LASV entry inh, Marburg entry inh)
COc1ccc(N=c2oc3ccc(OC)cc3cc2-c2nc3ccccc3[nH]2)cc1	LASV entry inh inconclusive, Marburg entry inh inconclusive, Shiga inhibitor 161.7, CHX counter 27.5
CCCCC(=O)Nc1cccc(NC(=O)c2ccc(Br)o2)c1	none
COc1ccc(-c2csc(NC3CCCCC3)n2)c(OC)c1	Shiga inhibitor 60, CHX counter 26
Cc1nc2ccc(C(=O)N/N=C/c3cc([N+](=O)[O-])ccc3O)cc2[nH]1	none (no result: LASV entry inh, Marburg entry inh)
COc1cc(Nc2nc3ccccc3n3nnnc23)cc(OC)c1OC	none (no result: LASV entry inh, Marburg entry inh)
Cc1ccnc(NC(=O)C2CCN(S(=O)(=O)c3cccc(C(F)(F)F)c3)CC2)c1	CHX counter 14
O=C(Cn1cnc2c(nnn2-c2ccc(F)cc2)c1=O)N1CCCC1	none
COc1cccc(CNC(=O)Cn2cccc2C(=O)c2ccccc2C)c1	CHX counter 21
CCOc1ccc(NC(=S)NC(C)c2cccs2)cc1 (stereo not drawn)	none
